Source: PubChem BioAssay (National Center for Advancing Translational Sciences (NCATS))
Hits are enriched below; roughly 7.5% of the tested compounds scored in any of these assays.
Rab9 promoter act: activates the Rab9 promoter. Huh7 Rab9 promoter-luciferase reporter, luminescence, 24 h. Potency, µM (titrated, usually from 9.22 µM), for inactives: top-dose activation, negative = inhibition, actives largely listed as activators. 2.8% of 320,000 active. AID 485297; also: % of control where 0% means no effect; nearly all actives have a fitted effect of over 60% in size
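Huh7 cells stably carrying Rab9 promoter–luciferase reporter, plated 1500 cells/well, compound added after 2 h and incubated 24 h at 37 °C; luciferase luminescence then read after 10 min with detection reagent.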
ELG1 genotoxic: genotoxicity induction in ELG1-luciferase HEK293T cells. 1.3% of 330,000 active. AID 504466. HEK293T ELG1-luciferase reporter, luminescence, 16 h. Potency, µM (doses to about 46 µM), inactives show top-dose activity change, positive = activation, actives largely listed as activators; also: % of control where 0% means no effect; nearly all actives have a fitted effect of over 60% in size
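Genotoxic stress is detected as increased luminescence from luciferase-tagged ELG1 in HEK293T cells, measured with ONE-Glo after a 16 hr treatment at 37 °C.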
Luc counter: blocks Kinase-Glo luciferase, a counter-screen artifact; Kinase-Glo luciferase, ATP luminescence, 8 min; Potency, µM (series often up to 38.3 µM), without a hit: top-dose activity change, negative = inhibition, usual class: inhibitors; 0.28% of 200,000 active; AID 1379; also: % is scaled to controls: 0 for no effect and ±100 for the full control effect; nearly all actives have a fitted effect of over 60% in size
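Light output from Kinase-Glo luciferase with luciferin and 10 uM ATP in 50 mM imidazole pH 7.2, KCl, MgCl2, Tween 20, BSA; compound pin-delivered, 8-min ambient incubation, then luminescence read.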
FLuc modulator: inhibits or activates purified firefly luciferase, miR-21 counter-screen | P08659 | Potency, µM (doses to about 57.5 µM), for inactives: top-dose activity change, negative = inhibition, most hits filed as inhibitors | 6.9% of 360,000 active | purified FLuc, Km substrates, luminescence inhibition | AID 588342;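 also: plate controls were vehicle for no effect and reference inhibitor for full effect; nearly all actives have a fitted effect of over 55% in size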
Target sequence (P08659 whole entry, looked up): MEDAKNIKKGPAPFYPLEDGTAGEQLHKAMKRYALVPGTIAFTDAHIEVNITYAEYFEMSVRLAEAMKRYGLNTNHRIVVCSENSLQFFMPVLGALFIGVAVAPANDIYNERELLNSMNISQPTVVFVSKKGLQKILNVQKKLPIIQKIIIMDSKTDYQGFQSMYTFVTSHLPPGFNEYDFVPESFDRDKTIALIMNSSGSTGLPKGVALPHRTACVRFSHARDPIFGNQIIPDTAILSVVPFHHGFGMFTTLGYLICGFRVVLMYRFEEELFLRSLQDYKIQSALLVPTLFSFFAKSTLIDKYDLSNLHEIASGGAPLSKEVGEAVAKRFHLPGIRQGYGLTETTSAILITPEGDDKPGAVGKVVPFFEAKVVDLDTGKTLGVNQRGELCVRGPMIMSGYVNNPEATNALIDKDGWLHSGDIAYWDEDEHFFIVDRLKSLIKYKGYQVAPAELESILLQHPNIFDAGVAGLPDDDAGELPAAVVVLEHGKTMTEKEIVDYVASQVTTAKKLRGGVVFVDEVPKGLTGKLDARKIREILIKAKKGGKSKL
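Biochemical qHTS of compounds, final roughly 60 µM downward over six points, against 10 nM purified firefly luciferase using Km concentrations of substrates (10 uM D-luciferin, 10 uM ATP) in Tris acetate pH 7.5 buffer; luminescence output.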
SMN2 splice up: enhancers of SMN2 splice variant expression; Potency, µM (doses to about 46.1 µM), without a hit: top-dose activity change, positive = activation, actives largely listed as activators; AID 1458; 2.8% of 210,000 active; HEK293 SMN2-luciferase splicing reporter, luminescence, 30-36 h; also: % of control where 0% means no effect; nearly all actives have a fitted effect of over 55% in size
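HEK293 cells carry an SMN2 minigene-luciferase reporter in which exon 7 inclusion puts luciferase in frame. Cells were seeded at 2000 cells/well, attached for 10-12 hours, then exposed to compounds for 30-36 hours at 37C before ONE-Glo luminescence.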
NPC1 promoter act: NPC1 promoter activation; Huh7 NPC1 promoter luciferase reporter, 24 h; Potency, µM (titrated, usually from 9.22 µM), inactives show at the highest dose activation, hits mostly activators; 2.4% of 320,000 active; also: % of control where 0% means no effect; nearly all actives have a fitted effect of over 60% in size
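Readout is luciferase luminescence, reflecting NPC1 promoter activation in stably transfected Huh7 cells after 24 h compound exposure at 37 °C in reduced-serum medium with 10% FBS.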
* marks the source's active call; other numbers are inactive results; u = inconclusive; x = no result shown; [ ] = another dose, or the depositor's remark. Calls follow the shape of the dose curve; as a rule, active = well fitted curve in the direction sought with a large enough effect; inconclusive = small, poorly fitted or top-dose-only effect, or another doubt; inactive = no such curve, though single readings can be large; an effect the other way counts as inactive or inconclusive. Potency is read from the fitted curve at half-maximal effect.

SMILES | Rab9 promoter act | ELG1 genotoxic | Luc counter | FLuc modulator | SMN2 splice up | NPC1 promoter act
CN1c2ccccc2C(=O)C(=C2SCCCS2)S1(=O)=O | -3.3% | -1.3% | x | 19µM* | x | 0.7%
c1ccc(Nc2ccnc(Nc3ccccc3)n2)cc1 | u | u | x | 1.9µM* | x | 2.51µM*
Clc1ccccc1Nc1nnc(-c2ccncc2)s1 | 0.447µM* | u | 1.26µM* | 0.953µM* | 3.16µM* | 0.562µM*
Cc1ccc(CNC(=O)C2CCCN(S(=O)(=O)c3cn(C)cn3)C2)cc1 (stereo not given) | x | x | x | 1.9% | x | x
CCOc1cccc(/C=C(/C#N)c2nc3ccccc3[nH]2)c1OCC(=O)O | 0.2% | 0.0% | x | u | x | -5.2%
Cc1ccccc1Nc1c(-c2cccnc2)nc2ccc(Br)cn12 | -6.5% | -20.4% | -1.0% | -1.4% | -28.6% | 0.1%
Cc1nc(SCC(=O)N(C)C2CCS(=O)(=O)C2)c2ccccc2n1 (stereo not given) | x | -4.3% | x | x | x | x
N#Cc1ccc(CSc2nc3c(c(=O)[nH]2)CCC3)cc1 | x | x | x | -1.7% | x | x
COCC(=O)NNC(=O)c1ccccc1OC | -3.2% | -0.6% | -1.4% | -4.7% | -9.3% | -2.5%
Cn1nnc2c(N3CCCCC3)ncnc21 | x | x | x | 4.5% | x | x
Cc1ccc(C(=O)CSc2nsc(C)c2C#N)cc1 | 3.16µM* | u | 3.6% | 10.7µM* | 12.6µM* | 3.55µM*
Cc1cc(CN(C)C(=O)c2cc(COc3ccc(F)cc3Cl)on2)n[nH]1 | u | u | -1.5% | 16.9µM* | x | 23.8%
COc1ccc(CC(=O)Nc2cc(-c3nc4cccnc4s3)ccc2C)cc1 | x | x | x | 0.675µM* | x | x
Cc1ccc(N2CCN(C(=O)CCS(=O)(=O)c3cc4c(cc3Cl)NC(=O)CO4)CC2)c(C)c1 | x | x | x | -3.0% | x | x
C#CCCCCCCCCCCCC(O)CC(O)CO (stereo not given) | x | x | -4.8% | x | -30.6% | x
CC(=O)Nc1cccc(NC(=O)Cn2cnc3c(oc4ccccc43)c2=O)c1 | x | x | x | -1.2% | x | x
O=C(Nc1ccc(Br)cn1)c1ccc(Br)s1 | 0.794µM* | u | x | 4.26µM* | x | u
CC(=O)c1ccc(Nc2ccc(-c3ccccc3F)nn2)cc1 | 0.501µM* | u | -4.5% | 4.78µM* | 7.08µM* | 0.708µM*
CCc1ccccc1NC(=O)c1ccc2c(c1)CCCN2S(C)(=O)=O | x | x | x | -10.9% | 7.3% | x
Cc1cccc(-c2noc(-c3cc(C(C)C)[nH]n3)n2)c1 | x | x | x | 4.78µM* | x | x
Cc1nc(CCNS(=O)(=O)c2cccnc2)cs1 | 1.2% | -1.1% | x | -3.3% | x | -0.7%
CCCCCCCCCCCCCCC[C@H](O)[C@@H](N)CO | x | x | -8.5% | x | -3.8% | x
O=C(CCn1c(=O)oc2ccccc21)Nc1ccc2c(c1)OCCO2 | u | u | x | 19µM* | x | u
O=C(Nc1ccccc1)c1cccc(N2CCCC2=O)c1 | u | 10.3µM* | -4.1% | u | u | u
COc1cccc(COc2ccc3c(C)cc(=O)oc3c2)c1 | 2.82µM* | 7.3µM* | x | 3.01µM* | x | 2.24µM*
SMILES | Rab9 promoter act | ELG1 genotoxic | Luc counter | FLuc modulator | SMN2 splice up | NPC1 promoter act
Cc1ccc(CN(C(=O)c2cc3ccccc3oc2=O)C2CCS(=O)(=O)C2)cc1 (stereo not given) | u | 22.7% | 4.6% | 16.9µM* | 4.4% | u
COC(=O)CCC(=O)COc1ccc(OC)cc1C#N | 2.51µM* | u | x | u | x | u
O=C(CCC(=O)c1cccs1)OCc1nc2ccccc2s1 | 0.8% | 4.1% | -4.6% | u | 6.4% | 1.4%
Cc1ccc(-c2cc(-c3ccccc3)no2)c(O)c1 | 2µM* | 0.366µM* | -17.2% | 0.169µM* | x | 3.16µM*
COc1cccc(NC(=O)C(=O)NCC(c2cccnc2)N2CCN(c3ccccc3)CC2)c1 (stereo not given) | x | x | x | -11.1% | x | x
CCOC(=O)CCc1c(C)nc2cc(-c3cc(OC)cc(OC)c3)[nH]n2c1=O | x | x | x | 1.0% | -8.3% | x
COc1ccc(-c2csc(NC(=O)c3ccc(S(C)(=O)=O)cc3)n2)cc1 | u | 7.7% | 0.0% | u | 0.4% | 21.2%
CCOC(=O)c1c(C)oc2c1cc(O)c1ccccc12 | -0.6% | u | -1.3% | 2.39µM* | 2.8% | u
COc1ccccc1NC(=O)COc1ccc(Br)cc1CO | 12.9% | -0.3% | 2.2% | -10.2% | -21.2% | 5.7%
COc1c(O)ccc(/C=N\NC(=O)c2ccc3c(c2)OCO3)c1[N+](=O)[O-] | -0.2% | 13.4% | x | 15.1µM* | x | 3.7%
O=C(Nc1nc(-c2ccccn2)cs1)c1ccc(Cl)s1 | -0.7% | 17.2% | 1.7% | 16.9µM* | -66.2% | 3.5%
CC(C)N1CCc2c(sc(NC(=O)c3ccc4ccccc4c3)c2C(N)=O)C1 | 2.3% | 9.2% | x | 6.01µM* | x | -3.9%
O=C(Nc1ccc(NC(=O)C2CC2)nc1)c1ccccn1 | 1.26µM* | u | x | 6.75µM* | x | 0.562µM*
CN1CCC(=O)N([C@H](CSc2ccc(Br)cc2)c2ccccc2)CC1 | u | u | x | 16.9µM* | x | u
CC(C)OCCCn1c(=O)c2ccccc2n2c(CCC(=O)NC3CCN(Cc4ccccc4)CC3)nnc12 | -2.6% | -0.9%[9.26 µM] | x | 0.0% | x | -0.7%
Cc1ccc(N/N=C(\C#N)C(=N)N2CCCCCC2)cc1 | 0.794µM* | 1.83µM* | -1.4% | 2.69µM* | 2.24µM* | 0.501µM*
c1ccc2c(Nc3nc4c(s3)CCCC4)cccc2c1 | 3.55µM* | u | -13.0% | 4.78µM* | u | u
COc1ccccc1NC(=O)c1c(O)c2ccccc2[nH]c1=O | u | 7.6% | x | u | x | 1.26µM*
Cc1ccc2c(c1)c1c(n2C)C(C(N)=O)CCC1 (stereo not given) | -2.3% | 2.9% | -3.3% | 0.2% | -1.9% | -1.4%
O=C(C=C=Nc1ccccc1)C(=O)N=C=Cc1ccccc1 | -36.4% | u | x | 4.78µM* | x | -12.9%
O=C(NCC1COc2ccccc2O1)c1cc2ccccc2o1 (stereo not given) | 5.7% | 15.9% | -1.5% | 13.5µM* | 22.9% | 7.6%
COc1ccccc1-c1ccc(SCc2ccccc2)nn1 | u | -0.2% | -0.6% | 13.5µM* | 29.6% | 26.5%
Cc1[nH]c2ccccc2c1-c1csc(N)n1 | 1.5% | 2.4% | x | 0.2% | x | -5.3%
CCOCCCn1c(=N)c(C(=O)NC2CCCC2)cc2c(=O)n3cc(C)ccc3nc21 | x | x | x | -1.2% | -1.2% | x
O=C(/C=C/c1ccccc1)Nc1ccc(CN2CCOCC2)cc1 | u | 17.0% | 0.8% | 12µM* | 29.2% | 18.3%
CCc1ccc(C2=C(C)C(N3CCC(C(=O)NCc4ccc(C)o4)CC3)=NS2(=O)=O)cc1 | x | x | x | 0.2% | x | x
